{"source": "the supplement of paper PMC9135407", "system": "primary human hepatic stellate cells (donor 1)", "assay": "scaled lipid accumulation score (0 = DMSO-like, 1 = nortriptyline-like); higher = stronger HSC inactivation (lipid re-accumulation), active = hit call of the paper", "conditions": "48 h", "protocol": "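Primary lipid accumulation screen in primary human hepatic stellate cell myofibroblasts (donor 1, passage 8) in 384-well plates. 100 nL of library compound was pin-transferred into 30 µL medium in duplicate, and cells were treated for 48 h. The 'Scaled' score combines distance from plate baseline, toxicity and reproducibility penalties, and is normalised to nortriptyline (positive) and DMSO (negative) controls on each plate. A hit is defined as scaled >0.85 or among the top 3 wells per plate.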", "key": {"[1]": {"conditions": "library stock concentration: 10 mM"}, "[2]": {"conditions": "library stock concentration: 1 mM"}, "[3]": {"conditions": "library stock concentration: 100 uM"}, "[4]": {"conditions": "library stock concentration: 3.33 mM"}, "[5]": {"conditions": "library stock concentration: 80 uM"}, "[6]": {"conditions": "library stock concentration: 400 uM"}, "[7]": {"conditions": "library stock concentration: 2 mM"}}, "note": "Structures can show the parent of a compound that is named as a salt. Out of some 5,800 compounds screened, about 620 (11%) showed activity.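 The calls were made as follows: active = score above a cut-off or among the top three wells of a plate; in these data no inactive exceeds 0.85.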 Only a selection was taken, and actives are over-represented in it overall."}
{"smiles": "Nc1c2c(nc3ccccc13)CCCC2O", "note": "(stereo not drawn) [Hydroxytacrine maleate]", "values": [{"measurement": "scaled lipid accumulation score", "setting": "library stock concentration: 9.3 mM", "result": "≤ -0.006 (inactive)"}, {"measurement": "scaled lipid accumulation score", "setting": "[1]", "result": "0.056 (inactive)"}]}
{"smiles": "Nc1c2c(nc3ccccc13)CCCC2", "note": "[Tacrine hydrochloride]", "values": [{"measurement": "scaled lipid accumulation score", "setting": "[1]", "result": "0.064 (inactive)"}]}
{"smiles": "Nc1c2c(nc3ccccc13)CCCC2", "note": "[Tacrine (hydrochloride)]", "values": [{"measurement": "scaled lipid accumulation score", "setting": "[2]", "result": "0.026 (inactive)"}]}
{"smiles": "Nc1c2c(nc3ccccc13)CCCC2", "values": [{"measurement": "scaled lipid accumulation score", "setting": "library stock concentration: 9.7 mM", "result": "0.039 (inactive)"}]}
{"smiles": "Cl.Cl.c1ccc2c(NCCCCCCCNc3c4c(nc5ccccc35)CCCC4)c3c(nc2c1)CCCC3", "note": "[bis(7)-Tacrine]", "values": [{"measurement": "scaled lipid accumulation score", "setting": "[2]", "result": "1.11 (active)"}]}
{"smiles": "Nc1c2c(nc3ccccc13)CCCC2", "note": "[9-Amino-1,2,3,4-tetrahydroacridine hydrochloride]", "values": [{"measurement": "scaled lipid accumulation score", "setting": "[1]", "result": "0.401 (inactive)"}]}
{"smiles": "CCCCCC(=O)CC[C@H]1C=CC(=O)[C@@H]1C/C=C\\CCCC(=O)O", "note": "[13,14-dihydro-15-keto Prostaglandin A2]", "values": [{"measurement": "scaled lipid accumulation score", "setting": "[2]", "result": "≤ 0 (inactive)"}]}
{"smiles": "CCCCC[C@H](O)/C=C/[C@H]1C2CC(CO2)[C@@H]1C/C=C/CCCC(=O)O", "note": "(stereo partly drawn)", "values": [{"measurement": "scaled lipid accumulation score", "setting": "[2]", "result": "≤ 0 (inactive)"}]}
{"smiles": "CCCCC[C@](C)(O)/C=C/[C@@H]1[C@@H](C/C=C\\CCCC(=O)O)[C@@H](O)C[C@H]1O", "note": "[15(S)-15-methyl Prostaglandin F2.alpha.]", "values": [{"measurement": "scaled lipid accumulation score", "setting": "[2]", "result": "≤ 0 (inactive)"}]}
{"smiles": "CCCCC/C=C\\C/C=C\\CC1OC1C/C=C\\CCCC(=O)O", "note": "(stereo not drawn) [8,9-Epoxyeicosatrienoic acid]", "values": [{"measurement": "scaled lipid accumulation score", "setting": "[3]", "result": "≤ -0.021 (inactive)"}]}
{"smiles": "CNC(=O)c1cc(Oc2ccc(NC(=O)Nc3ccc(Cl)c(C(F)(F)F)c3)cc2)ccn1", "note": "[Sorafenib (Nexavar, BAY43-9006) (10 mM)]", "values": [{"measurement": "scaled lipid accumulation score", "setting": "[1]", "result": "1.21 (active)"}]}
{"smiles": "CNC(=O)c1cc(Oc2ccc(NC(=O)Nc3ccc(Cl)c(C(F)(F)F)c3)cc2)ccn1", "note": "[Sorafenib]", "values": [{"measurement": "scaled lipid accumulation score", "setting": "[4]", "result": "≤ 0 (inactive)"}, {"measurement": "scaled lipid accumulation score", "setting": "[1]", "result": "≤ 0 (inactive)"}]}
{"smiles": "CNC(=O)c1cc(Oc2ccc(NC(=O)Nc3ccc(Cl)c(C(F)(F)F)c3)c(F)c2)ccn1", "note": "[Regorafenib (BAY 73-4506)]", "values": [{"measurement": "scaled lipid accumulation score", "setting": "[4]", "result": "≤ 0 (inactive)"}, {"measurement": "scaled lipid accumulation score", "setting": "[1]", "result": "≤ 0 (inactive)"}]}
{"smiles": "CNC(=O)c1cc(Oc2ccc(NC(=O)Nc3ccc(Cl)c(C(F)(F)F)c3)cc2)ccn1", "note": "[Sorafenib Tosylate]", "values": [{"measurement": "scaled lipid accumulation score", "setting": "[4]", "result": "0.005 (inactive)"}, {"measurement": "scaled lipid accumulation score", "setting": "[1]", "result": "≤ 0 (inactive)"}]}
{"smiles": "CNC(=O)c1cc(Oc2ccc(NC(=O)Nc3ccc(Cl)c(C(F)(F)F)c3)cc2)ccn1", "values": [{"measurement": "scaled lipid accumulation score", "setting": "[5]", "result": "0.04 (inactive)"}, {"measurement": "scaled lipid accumulation score", "setting": "[6]", "result": "0.075 (inactive)"}, {"measurement": "scaled lipid accumulation score", "setting": "[7]", "result": "≤ 0 (inactive)"}, {"measurement": "scaled lipid accumulation score", "setting": "[1]", "result": "0.672 (inactive)"}]}
{"smiles": "CNC(=O)c1cc(Oc2ccc(NC(=O)Nc3ccc(Cl)c(C(F)(F)F)c3)c(F)c2)ccn1", "note": "[Regorafenib]", "values": [{"measurement": "scaled lipid accumulation score", "setting": "[5]", "result": "≤ -0.016 (inactive)"}, {"measurement": "scaled lipid accumulation score", "setting": "[6]", "result": "0.033 (inactive)"}, {"measurement": "scaled lipid accumulation score", "setting": "[7]", "result": "≤ -0.016 (inactive)"}, {"measurement": "scaled lipid accumulation score", "setting": "[1]", "result": "≤ -0.016 (inactive)"}]}
{"smiles": "CNC(=O)c1cc(Oc2ccc(NC(=O)Nc3ccc(Cl)c(C(F)(F)F)c3)cc2)ccn1", "note": "[Sorafenib  (Nexavar, BAY43-9006) (2 mM)]", "values": [{"measurement": "scaled lipid accumulation score", "setting": "[7]", "result": "0.299 (inactive)"}]}
{"smiles": "CNC(=O)c1cc(Oc2ccc(NC(=O)Nc3ccc(Cl)c(C(F)(F)F)c3)cc2)ccn1", "note": "[Sorafenib  (Nexavar, BAY43-9006) (0.4 mM)]", "values": [{"measurement": "scaled lipid accumulation score", "setting": "[6]", "result": "0.021 (inactive)"}]}
{"smiles": "CC1(C(=O)O)NCCc2cc(O)c(O)cc21", "note": "(stereo not drawn) [Salsolinol-1-carboxylic acid]", "values": [{"measurement": "scaled lipid accumulation score", "setting": "[1]", "result": "0.05 (inactive)"}]}
{"smiles": "NC/C=C/C(=O)O", "note": "[(E)-4-amino-2-butenoic acid]", "values": [{"measurement": "scaled lipid accumulation score", "setting": "[1]", "result": "≤ 0 (inactive)"}]}
{"smiles": "CCn1cc(-c2ccnc3[nH]c(-c4cccc(CN(C)C)c4)cc23)c(-c2ccc(NC(=O)N(C)C)cc2)n1", "note": "[listing 1 of 2 here]", "values": [{"measurement": "scaled lipid accumulation score", "setting": "[5]", "result": "≤ 0 (inactive)"}, {"measurement": "scaled lipid accumulation score", "setting": "[6]", "result": "≤ 0 (inactive)"}, {"measurement": "scaled lipid accumulation score", "setting": "[7]", "result": "0.222 (inactive)"}]}
{"smiles": "CCn1cc(-c2ccnc3[nH]c(-c4cccc(CN(C)C)c4)cc23)c(-c2ccc(NC(=O)N(C)C)cc2)n1", "note": "[listing 2 of 2 here]", "values": [{"measurement": "scaled lipid accumulation score", "setting": "[1]", "result": "0.863 (active)"}]}
{"smiles": "CN(C)C(=O)Nc1cccc(-c2ccc(N(C)C)cc2)c1", "note": "[Atglistatin]", "values": [{"measurement": "scaled lipid accumulation score", "setting": "[4]", "result": "0.012 (inactive)"}, {"measurement": "scaled lipid accumulation score", "setting": "[1]", "result": "0.076 (inactive)"}]}
{"smiles": "NCCNCCNCCN", "note": "[Trientine hydrochloride]", "values": [{"measurement": "scaled lipid accumulation score", "setting": "library stock concentration: 9.1 mM", "result": "≤ 0 (inactive)"}]}
{"smiles": "CC(=O)Oc1ccc2c(c1)CC[C@@H]1[C@@H]2CC[C@]2(C)[C@@H](OC(C)=O)CC[C@@H]12", "note": "[Estradiol diacetate]", "values": [{"measurement": "scaled lipid accumulation score", "setting": "[1]", "result": "≤ 0 (inactive)"}]}
{"smiles": "N#C[C@@H]1C[C@@H]2C[C@@H]2N1C(=O)[C@@H](N)C12CC3CC(CC(O)(C3)C1)C2", "values": [{"measurement": "scaled lipid accumulation score", "setting": "[1]", "result": "≤ 0 (inactive)"}]}
{"smiles": "N#C[C@@H]1C[C@@H]2C[C@@H]2N1C(=O)[C@@H](N)C12CC3CC(CC(O)(C3)C1)C2", "note": "[Saxagliptin]", "values": [{"measurement": "scaled lipid accumulation score", "setting": "[4]", "result": "≤ 0 (inactive)"}, {"measurement": "scaled lipid accumulation score", "setting": "[1]", "result": "≤ 0 (inactive)"}]}
{"smiles": "O=C(O)CCC/C=C\\C[C@H]1C(=O)C[C@@H](O)[C@@H]1/C=C/[C@@H](O)Cc1ccccc1", "note": "[16-phenyl tetranor Prostaglandin E2]", "values": [{"measurement": "scaled lipid accumulation score", "setting": "[2]", "result": "≤ 0 (inactive)"}]}
{"smiles": "CCCCn1c(=O)c2[nH]c(C34CC5CC(CC3C5)C4)nc2n(CCCO)c1=O", "values": [{"measurement": "scaled lipid accumulation score", "setting": "[1]", "result": "≤ -0.001 (inactive)"}]}
{"smiles": "CN1CCN2c3ccccc3Cc3ccccc3C2C1.Cl", "note": "(stereo not drawn) [Mianserin hydrochloride]", "values": [{"measurement": "scaled lipid accumulation score", "setting": "[1]", "result": "0.869 (active)"}]}
{"smiles": "CN1CCN2c3ccccc3Cc3ccccc3C2C1", "note": "(stereo not drawn) [Mianserin hcl]", "values": [{"measurement": "scaled lipid accumulation score", "setting": "library stock concentration: 7.6 mM", "result": "0.348 (inactive)"}]}
{"smiles": "CN1CCN2c3ccccc3Cc3ccccc3C2C1", "note": "(stereo not drawn) [Mianserine hydrochloride]", "values": [{"measurement": "scaled lipid accumulation score", "result": "0.681 (inactive)"}]}
{"smiles": "CN1CCN2c3ncccc3Cc3ccccc3C2C1", "note": "(stereo not drawn) [mirtazapine]", "values": [{"measurement": "scaled lipid accumulation score", "setting": "[1]", "result": "0.317 (inactive)"}]}
{"smiles": "CN1CCN2c3ccccc3Cc3ccccc3C2C1", "note": "(stereo not drawn) [Mianserin HCl]", "values": [{"measurement": "scaled lipid accumulation score", "setting": "[4]", "result": "0.172 (inactive)"}, {"measurement": "scaled lipid accumulation score", "setting": "[1]", "result": "0.188 (inactive)"}]}
{"smiles": "CN1CCN2c3ncccc3Cc3ccccc3C2C1", "note": "(stereo not drawn) [Mirtazepine]", "values": [{"measurement": "scaled lipid accumulation score", "setting": "[1]", "result": "0.053 (inactive)"}]}
{"smiles": "CN1CCN2c3ncccc3Cc3ccccc3C2C1", "note": "(stereo not drawn) [Mirtazapine]", "values": [{"measurement": "scaled lipid accumulation score", "setting": "[4]", "result": "≤ 0 (inactive)"}, {"measurement": "scaled lipid accumulation score", "setting": "[1]", "result": "0.104 (inactive)"}]}
{"smiles": "CN1CCN2c3ccccc3Cc3ccccc3C2C1", "note": "(stereo not drawn) [Mianserin hydrochloride]", "values": [{"measurement": "scaled lipid accumulation score", "setting": "library stock concentration: 6.6 mM", "result": "0.236 (inactive)"}, {"measurement": "scaled lipid accumulation score", "setting": "[1]", "result": "0.398 (inactive)"}]}
{"smiles": "CN1CCN2c3ncccc3Cc3ccccc3C2C1", "note": "(stereo not drawn)", "values": [{"measurement": "scaled lipid accumulation score", "setting": "[1]", "result": "0.409 (inactive)"}]}
{"smiles": "Cc1c(C)c2c(c(C)c1O)CC[C@@](C)(CCC[C@H](C)CCC[C@H](C)CCCC(C)C)O2", "note": "(racemic) [Tocopherol (R,S)]", "values": [{"measurement": "scaled lipid accumulation score", "result": "≤ 0 (inactive)"}]}
{"smiles": "CN1CCN(c2c(F)cc3c(=O)c(C(=O)O)cn(CCF)c3c2F)CC1", "note": "[Fleroxacin]", "values": [{"measurement": "scaled lipid accumulation score", "setting": "library stock concentration: 5.4 mM", "result": "≤ 0 (inactive)"}]}
{"smiles": "CCCCCC(=O)/C=C/C=C\\C/C=C\\C/C=C\\CCCC(=O)O", "note": "[15-Ketoicosatetraenoic acid]", "values": [{"measurement": "scaled lipid accumulation score", "setting": "[3]", "result": "≤ -0.021 (inactive)"}]}
